Where a name gives a salt, the structure may show the parent alone.
What was measured:
Conditions in all cases: 10 µM; exposure time: 3 h pre-incubation + 3 h imaging
[1] = tested on: Danio rerio larvae (5 dpf); assay: habituation to 1-s acoustic pulses, difference vs DMSO (percentage points (treated minus DMSO)); higher = more of the behaviour than the DMSO vehicle control
Summary of the method: (§1)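 5-dpf wild-type zebrafish larvae in 96-well ProxiPlates were exposed to library drugs at 10 µM (diluted 1000× from DMSO stocks into egg water). There were 48 larvae per drug, exposed 3 h before and 3 h during imaging at 28.5 °C. Images taken every 6 s covered a 3-h program of rest, moving coloured lines and acoustic pulses, and an ImageJ macro scored movement and upper-half location. Each behaviour score is the treated-group mean minus the DMSO vehicle mean, in percentage points.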

[2] = tested on: Danio rerio larvae (5 dpf); assay: excitability to 1-s acoustic pulses, difference vs DMSO (percentage points (treated minus DMSO)); higher = more of the behaviour than the DMSO vehicle control
Summary of the method: as §1

[3] = tested on: Danio rerio larvae (5 dpf); assay: activity during first hour (no stimuli), difference vs DMSO (percentage points (treated minus DMSO)); higher = more of the behaviour than the DMSO vehicle control
Summary of the method: as §1

[4] = tested on: Danio rerio larvae (5 dpf); assay: startle response to 20-s acoustic pulses, difference vs DMSO (percentage points (treated minus DMSO)); higher = more of the behaviour than the DMSO vehicle control
Summary of the method: as §1

[5] = tested on: Danio rerio larvae (5 dpf); assay: optomotor response to red moving lines, difference vs DMSO (percentage points (treated minus DMSO)); higher = more of the behaviour than the DMSO vehicle control
Summary of the method: as §1

[6] = tested on: Danio rerio larvae (5 dpf); assay: activity during period 15 (no stimuli), difference vs DMSO (percentage points (treated minus DMSO)); higher = more of the behaviour than the DMSO vehicle control
Summary of the method: as §1

[7] = tested on: Danio rerio larvae (5 dpf); assay: optomotor response to blue moving lines, difference vs DMSO (percentage points (treated minus DMSO)); higher = more of the behaviour than the DMSO vehicle control
Summary of the method: as §1

[8] = tested on: Danio rerio larvae (5 dpf); assay: optomotor response to fast red moving lines, difference vs DMSO (percentage points (treated minus DMSO)); higher = more of the behaviour than the DMSO vehicle control
Summary of the method: as §1

[9] = tested on: Danio rerio larvae (5 dpf); assay: optomotor response to green moving lines, difference vs DMSO (percentage points (treated minus DMSO)); higher = more of the behaviour than the DMSO vehicle control
Summary of the method: as §1

In the case of `CN1CCC[C@@H]1CCO[C@](C)(c1ccccc1)c1ccc(Cl)cc1` [Clemastine fumarate], the “habituation to 1-s acoustic pulses” value [1] is reported as -5.08, the “excitability to 1-s acoustic pulses” value [2] is reported as 15.4 and the “activity during first hour” value [3] is reported as 4.9. For the same compound, the “startle response to 20-s acoustic pulses” value [4] was -7.67.

For `Cc1cc2c(s1)Nc1ccccc1N=C2N1CCN(C)CC1` [Olanzapine], the “optomotor response to red moving lines” value [5] was 4.76.

`CNC(=O)c1cc(Oc2ccc(NC(=O)Nc3ccc(Cl)c(C(F)(F)F)c3)cc2)ccn1` [Sorafenib] was tested, and the “habituation to 1-s acoustic pulses” value [1] was -8.29, the “excitability to 1-s acoustic pulses” value [2] was 14.4 and the “activity during first hour” value [3] was 3.08.

`CC(C)(C(=O)c1cccnc1)c1cccnc1` [Metyrapone] was tested, and the “optomotor response to red moving lines” value [5] was 4.83.

With `CCCc1nn(C)c2c(=O)[nH]c(-c3cc(S(=O)(=O)N4CCN(C)CC4)ccc3OCC)nc12` [Sildenafil citrate] the “habituation to 1-s acoustic pulses” value [1] was -2.79, the “excitability to 1-s acoustic pulses” value [2] was 4.02 and the “optomotor response to red moving lines” value [5] was -6. For the same compound, the “activity during period 15” value [6] was -20.2, the “optomotor response to blue moving lines” value [7] was 8.78 and the optomotor response [8] was -12.3.

With `CCCCCCCCc1ccc(CCC(N)(CO)CO)cc1` the “activity during first hour” value [3] was -17.7 and the optomotor response [8] was 10.4.

`CC1CNc2c(cccc2S(=O)(=O)N[C@@H](CCCNC(=N)N)C(=O)N2CC[C@@H](C)C[C@@H]2C(=O)O)C1` (some centres not stated) [Argatroban] was tested, and the “excitability to 1-s acoustic pulses” value [2] was 0.477, the “optomotor response to red moving lines” value [5] was -3.42 and the “optomotor response to blue moving lines” value [7] was 4.3. For the same compound, the “startle response to 20-s acoustic pulses” value [4] was 2.94.

In the case of `O=C(O)CCCc1ccccc1` [Sodium 4-Phenylbutyrate], the “excitability to 1-s acoustic pulses” value [2] is reported as 2.04, the “optomotor response to red moving lines” value [5] is reported as 3.33 and the “optomotor response to blue moving lines” value [7] is reported as 3.11. The optomotor response [8] was -11.

With `Cc1ccc(O)c([C@H](CCN(C(C)C)C(C)C)c2ccccc2)c1` [Tolterodine L-tartrate] the “habituation to 1-s acoustic pulses” value [1] was -4.35, the “optomotor response to red moving lines” value [5] was -0.0985 and the “optomotor response to blue moving lines” value [7] was 7.18. The “optomotor response to green moving lines” value [9] was 0.477 and the “startle response to 20-s acoustic pulses” value [4] was -5.76.

For `C[C@@H](O[C@H]1OCCN(Cc2n[nH]c(=O)[nH]2)[C@H]1c1ccc(F)cc1)c1cc(C(F)(F)F)cc(C(F)(F)F)c1` [Aprepitant], the “habituation to 1-s acoustic pulses” value [1] was 0.23 and the “activity during first hour” value [3] was -7.38.

In the case of `COc1ccc(Cl)cc1C(=O)NCCc1ccc(S(=O)(=O)NC(=O)NC2CCCCC2)cc1` [Glibenclamide], the “excitability to 1-s acoustic pulses” value [2] is reported as -0.0554 and the “activity during first hour” value [3] is reported as 1.18.

For `NS(=O)(=O)c1cc2c(cc1Cl)NC(C1CC3C=CC1C3)NS2(=O)=O` (configuration not stated) [Cyclothiazide], the “excitability to 1-s acoustic pulses” value [2] was 0.586, the “activity during first hour” value [3] was 0.422 and the “startle response to 20-s acoustic pulses” value [4] was -0.96.

In the case of `CNC(=O)c1ccccc1Sc1ccc2c(/C=C/c3ccccn3)n[nH]c2c1` [Axitinib], the “excitability to 1-s acoustic pulses” value [2] is reported as 1.46, the “activity during period 15” value [6] is reported as 3.22 and the “activity during first hour” value [3] is reported as -2.72. The “startle response to 20-s acoustic pulses” value [4] was -7.73.

`CCC(C)(C)C(=O)O[C@H]1C[C@@H](C)C=C2C=C[C@H](C)[C@H](CC[C@@H]3C[C@@H](O)CC(=O)O3)[C@H]21` [Simvastatin] was tested, and the “excitability to 1-s acoustic pulses” value [2] was 8.31, the “activity during period 15” value [6] was -3.71 and the “activity during first hour” value [3] was 7.12.

In the case of `O=C(O[C@@H]1C[C@@H]2C[C@H]3C[C@H](C1)N2CC3=O)c1c[nH]c2ccccc12` [Dolasetron mesylate], the “activity during first hour” value [3] is reported as -1.16 and the optomotor response [8] is reported as -6.96.

For `Clc1ccccc1C(c1ccccc1)(c1ccccc1)n1ccnc1` [Clotrimazole], the “excitability to 1-s acoustic pulses” value [2] was 14, the “optomotor response to red moving lines” value [5] was 26.3 and the “activity during period 15” value [6] was -30.5. The “optomotor response to blue moving lines” value [7] was 14.5.

With `O=C(NCC1CCCCN1)c1cc(OCC(F)(F)F)ccc1OCC(F)(F)F` (configuration not stated) [Flecainide acetate] the “habituation to 1-s acoustic pulses” value [1] was -2.35 and the “activity during first hour” value [3] was 0.441.

In the case of `CCCCCOC(=O)Nc1nc(=O)n([C@@H]2O[C@H](C)[C@@H](O)[C@H]2O)cc1F` [Capecitabine], the “habituation to 1-s acoustic pulses” value [1] is reported as -3.26, the “excitability to 1-s acoustic pulses” value [2] is reported as 4.17 and the “activity during period 15” value [6] is reported as 2.91. For the same compound, the “activity during first hour” value [3] was 6.31, the “startle response to 20-s acoustic pulses” value [4] was 3 and the optomotor response [8] was 5.07.

With `CN1CCN2c3ncccc3Cc3ccccc3C2C1` (configuration not stated) [Mirtazapine] the “optomotor response to red moving lines” value [5] was -3.88, the “optomotor response to blue moving lines” value [7] was -2.95 and the “optomotor response to green moving lines” value [9] was -1.59. It also gave an optomotor response [8] of -5.17.

For `COc1cc([C@@H]2c3cc4c(cc3[C@@H](O[C@@H]3O[C@@H]5CO[C@@H](C)O[C@H]5[C@H](O)[C@H]3O)[C@H]3COC(=O)[C@H]23)OCO4)cc(OC)c1O` [Etoposide], the “optomotor response to red moving lines” value [5] was 2.25.

In the case of `CC[C@H](C)C(=O)O[C@H]1C[C@@H](C)C=C2C=C[C@H](C)[C@H](CC[C@@H]3C[C@@H](O)CC(=O)O3)[C@H]21` [Lovastatin], the “activity during first hour” value [3] is reported as -0.394 and the “startle response to 20-s acoustic pulses” value [4] is reported as -0.839.

With `C[C@H]1O[C@H](O[C@H]2[C@H](O)[C@@H](O)[C@@H](O[C@H]3[C@H](O)[C@@H](O)C(O)O[C@@H]3CO)O[C@@H]2CO)[C@H](O)[C@@H](O)[C@@H]1N[C@H]1C=C(CO)[C@@H](O)[C@H](O)[C@H]1O` (some centres not stated) [Acarbose] the “activity during first hour” value [3] was -0.41, the “startle response to 20-s acoustic pulses” value [4] was -6.81 and the optomotor response [8] was 12.4.

`Clc1ccc(COC(Cn2ccnc2)c2ccc(Cl)cc2Cl)c(Cl)c1` (configuration not stated) [Miconazole nitrate] was tested, and the “habituation to 1-s acoustic pulses” value [1] was -15.5, the “excitability to 1-s acoustic pulses” value [2] was -0.632 and the “activity during period 15” value [6] was -12.8. For the same compound, the “activity during first hour” value [3] was -18.4, the “startle response to 20-s acoustic pulses” value [4] was 4.56 and the optomotor response [8] was -18.6.

For `NC(=O)c1ncn([C@@H]2O[C@H](CO)[C@@H](O)[C@H]2O)n1` [Ribavirin], the “habituation to 1-s acoustic pulses” value [1] was -1.17, the “optomotor response to red moving lines” value [5] was 7.68 and the “optomotor response to blue moving lines” value [7] was 9.25.

In the case of `CC(=O)Oc1ccccc1C(=O)O` [Aspirin], the “optomotor response to red moving lines” value [5] is reported as 7.38 and the “optomotor response to blue moving lines” value [7] is reported as 2.57.

In the case of `O=C1CCc2cc(OCCCCc3nnnn3C3CCCCC3)ccc2N1` [Cilostazol], the “excitability to 1-s acoustic pulses” value [2] is reported as 6.57, the “activity during first hour” value [3] is reported as 10.3 and the “startle response to 20-s acoustic pulses” value [4] is reported as 2.19.

— the supplement of paper PMC9023506
